Measurements taken from PubChem BioAssay.
The source made the active and inactive calls.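 How the source made its calls, unless noted: active means inhibition of the reporter signal at or above 50%; inactive means inhibition below 50%.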

Experiments:
[1] = inhibitors of TNFa-induced NFkB p65 translocation, primary screen, imaging, HUVEC, MLSMR starter and 10KST1 sets (AID 438;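 active means inhibition above 20% together with a positive visual image hit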;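 further: compound added about 3h40 before a 20 min TNFalpha stimulation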;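 on inhibition: signal is the nuclear over cytoplasmic p65 intensity ratio per well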); conditions: HUVEC TNFa-induced p65 nuclear translocation; cell count: measured here: nuclei count (cytotoxicity indicator), at 2.08 µM; inhibition: at 2 µM, stronger effect = higher value, 0% TNFa-plus-vehicle, 100% no-TNFa wells
[2] = reduction of polyQ htt aggregates in cells – imaging, exon1htt(103Q)mCFP cells, high-content imaging, primary screen (AID 483;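 active means visual image review flags a hit and inhibition of aggregation exceeds 20%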;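 further: compound exposure lasted 3 days before fixation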;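 on nuclei count: percent of the per-plate median nuclei count of sample wells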); conditions: exon1htt(103Q)mCFP cell line, aggregate imaging, at 2 µM; inhibition of aggregation: stronger effect = higher value; nuclei count: measured here: cell count, toxicity
[3] = endothelial E-selectin expression blockers – imaging, HUVEC, immunofluorescence, MLSMR starter and 10KST1 sets, primary screen (AID 487;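 active means visually confirmed hit in the image check and inhibition above 20%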;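 on inhibition: signal is fraction of cell area covered by stained E-selectin grains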;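 on nuclei count: 100% = median nuclei count of all wells on the same plate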); conditions: HUVEC TNFalpha-induced E-selectin immunofluorescence imaging, at 2 µM; inhibition: stronger effect = higher value; nuclei count: measured here: cell number, toxicity
[4] = biological target: Voltage-gated potassium channel subunit beta-2 (Rattus norvegicus) (UniProt P62483); assay: inhibitors of rat Kvbeta2 reductase activity – biochemical, NADPH fluorescence, primary screen (AID 622;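 active means fluorescence slope higher than the sample average by over 3 SD, cut at about -0.22 in these data, passing the limit was not always enough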;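 further: slope of raw intensity against log time taken from 70 to 1610 s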); conditions: recombinant KvBeta, 4-cyanobenzaldehyde reduction, at 10 µM, stronger effect = higher value
Voltage-gated potassium channel subunit beta-2 (Rattus norvegicus), sequence (P62483 whole entry, looked up): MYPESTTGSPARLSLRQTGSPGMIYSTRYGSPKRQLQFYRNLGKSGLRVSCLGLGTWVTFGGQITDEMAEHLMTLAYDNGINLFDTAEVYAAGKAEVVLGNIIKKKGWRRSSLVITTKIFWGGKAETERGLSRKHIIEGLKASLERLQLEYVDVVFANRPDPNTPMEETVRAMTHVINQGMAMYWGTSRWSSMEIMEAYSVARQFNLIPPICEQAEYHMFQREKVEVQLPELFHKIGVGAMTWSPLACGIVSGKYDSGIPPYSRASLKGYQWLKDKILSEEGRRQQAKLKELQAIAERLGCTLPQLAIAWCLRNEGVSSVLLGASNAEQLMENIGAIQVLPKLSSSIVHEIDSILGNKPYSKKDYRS

[5] = biological target: Voltage-gated potassium channel subunit beta-2 (Rattus norvegicus) (UniProt P62483); assay: enhancers of rat Kvbeta2 NADPH turnover – biochemical, NADPH fluorescence, primary screen (AID 623;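 active means NADPH fluorescence slope more negative than the mean of all samples by about 3 SD, 99.7% confidence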;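 further: fluorescence intensity change per second fitted from 20 to 320 s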); conditions: Recombinant KvBeta, NADPH fluorescence decrease slope, 10 min; at 10 µM; stronger effect = lower value
[6] = biological target: Alpha-2C adrenergic receptor (Homo sapiens) (UniProt P18825); assay: compounds altering alpha2C-coupled GIRK flux – cell-based, HEK293 alpha2C/GIRK1/2, thallium flux, primary screen (AID 624;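 active means fluorescence slope after compound addition differing from the mean of all screened samples at 99.7% confidence, in either direction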;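 further: slope of fluorescence ratio to pre-addition baseline per second over 15 to 24 s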); conditions: thallium flux BTC fluorescence, at 10 µM, actives lie on both sides
Alpha-2C adrenergic receptor (Homo sapiens), sequence (P18825 whole entry, looked up): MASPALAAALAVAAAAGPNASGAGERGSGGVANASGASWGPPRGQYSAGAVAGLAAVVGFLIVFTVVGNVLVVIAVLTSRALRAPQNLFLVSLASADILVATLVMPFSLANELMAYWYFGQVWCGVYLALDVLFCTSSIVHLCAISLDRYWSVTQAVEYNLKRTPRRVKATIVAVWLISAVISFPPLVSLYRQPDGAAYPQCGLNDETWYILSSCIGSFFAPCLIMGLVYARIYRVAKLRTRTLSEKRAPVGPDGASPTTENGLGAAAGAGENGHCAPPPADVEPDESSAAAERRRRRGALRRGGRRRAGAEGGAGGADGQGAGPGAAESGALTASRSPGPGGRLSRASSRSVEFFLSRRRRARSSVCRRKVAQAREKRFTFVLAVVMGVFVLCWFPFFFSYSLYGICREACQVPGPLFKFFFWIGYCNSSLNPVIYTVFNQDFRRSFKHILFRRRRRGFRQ

[7] = blockers of RIG-like receptor reporter activation – cell-based, Sendai virus stimulus, luciferase, 10K MLSCN set, TLR/RLR signaling modifier project, primary screen (AID 602276;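 active means inhibition at or above 50% at 10 µM; inactive means inhibition below 50%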;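 further: firefly luciferase from ISG56 promoter only with Renilla not read in this screen; 0% = Sendai virus plus DMSO and 100% = medium plus DMSO without virus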); conditions: HEK293 RL24 IRF3 luciferase reporter, at 10 µM, stronger effect = higher value
[8] = TLR3 IRF3 reporter activation blockers – cell-based, poly I:C stimulus, luciferase, 10K MLSCN set, primary screen (AID 602277); conditions: HEK293-TLR3 RL24 IRF3 luciferase reporter, at 10 µM, stronger effect = higher value

Structure (SMILES) | cell count [1] | inhibition [1] | inhibition of aggregation [2] | nuclei count [2] [%] | inhibition [3] | nuclei count [3] [%] | fluorescence slope [4] | NADPH fluorescence slope [5] | slope [6] | inhibition [7] | inhibition [8]
COCCNC(=O)c1cc(-c2cccs2)on1 | 793 | -4% (inactive) | -19.1% (inactive) | 116 | -46.8% (inactive) | 126 | -0.587 (inactive) | 6.5e-06 (inactive) | 0.00598 (inactive) | -27.2% (inactive) | -253% (inactive)
Cc1ccc(CSC2=NCCN2C(=O)c2ccco2)cc1 | 661 | 1.3% (inactive) | -14.6% (inactive) | 106 | -11.6% (inactive) | 115 | -0.613 (inactive) | -1.3e-05 (inactive) | 0.00684 (inactive) | -0.0387% (inactive) | 0.194% (inactive)
CCN=C1SC(CC(=O)Nc2ccccc2)C(=O)N1CC (stereo unspecified) | 265 | 3.4% (inactive) | 26.6% (inactive) | 92 | -95.4% (inactive) | 109 | -0.341 (inactive) | -1.1e-05 (inactive) | 0.00797 (inactive) | 8.21% (inactive) | 30% (inactive)
CCC1C(=O)N=C(SCC(=O)Nc2cccc3ccccc23)NC1=O (stereo unspecified) | 393 | -4% (inactive) | 3.1% (inactive) | 101 | -41.3% (inactive) | 119 | -0.564 (inactive) | -4.5e-05 (inactive) | 0.00593 (inactive) | -15.6% (inactive) | 0.719% (inactive)
CCOC(=O)N1CCC(NC(=O)Cn2ncc3c4ccccc4n(C)c3c2=O)CC1 | 557 | -1% (inactive) | -0.9% (inactive) | 98.6 | -47.7% (inactive) | 105 | -0.28 (inactive) | -2.3e-05 (inactive) | 0.00602 (inactive) | 14.9% (inactive) | 26% (inactive)
c1ccc(-n2c(Sc3cnccn3)nnc2-c2cccs2)cc1 | 362 | -24.6% (inactive) | 2.4% (inactive) | 100 | -37.1% (inactive) | 149 | -0.612 (inactive) | -1.5e-05 (inactive) | 0.00525 (inactive) | -2.69% (inactive) | 12.5% (inactive)
CCOC(=O)C1(CC)NC(c2cccc(F)c2)C2C(=O)N(CC)C(=O)C21 (stereo unspecified) | 567 | -7.7% (inactive) | 21.4% (inactive) | 93.8 | -6.6% (inactive) | 70.2 | -0.476 (inactive) | -0.00018 (inactive) | 0.00451 (inactive) | 12.4% (inactive) | 16.3% (inactive)
C=CCn1c(SCC(=O)Nc2ccccc2OC)nnc1-c1ccco1 | 736 | 11% (inactive) | 1.8% (inactive) | 105 | 0.9% (inactive) | 120 | -0.494 (inactive) | -5.8e-05 (inactive) | 0.00624 (inactive) | 20.4% (inactive) | 22.4% (inactive)
Cn1c(=O)c2c(ncn2CC(=O)OCC(=O)NC2CCCc3ccccc32)n(C)c1=O (stereo unspecified) | 392 | 2.7% (inactive) | 23.7% (inactive) | 64.6 | -85.1% (inactive) | 112 | -0.616 (inactive) | 2.2e-06 (inactive) | 0.00842 (inactive) | 2.45% (inactive) | 22.5% (inactive)
COc1ccc(C)cc1S(=O)(=O)Nc1cccnc1 | 283 | 0.4% (inactive) | 13.9% (inactive) | 78.8 | -61.4% (inactive) | 90 | -0.475 (inactive) | -3.8e-05 (inactive) | 0.00515 (inactive) | 25.8% (inactive) | 25.5% (inactive)
Cc1ccc(-c2nnc(N3CCN(C(=O)CN4C(=O)c5ccccc5C4=O)CC3)c3ccccc23)cc1 | 375 | 10.2% (inactive) | -15.9% (inactive) | 109 | -158% (inactive) | 133 | -0.468 (inactive) | -5.9e-05 (inactive) | 0.00522 (inactive) | 8.25% (inactive) | 12.9% (inactive)
Cc1ccc(-n2ncc3c(N4CCCC(C)C4)ncnc32)c(C)c1 (stereo unspecified) | 558 | 8% (inactive) | 10.5% (inactive) | 85.8 | 3.1% (inactive) | 93.2 | -0.527 (inactive) | -3.3e-05 (inactive) | 0.00664 (inactive) | -57.7% (inactive) | -125% (inactive)
O=C(NC1CC1)c1cccc(Nc2ccc(-c3ccc4c(c3)OCCO4)nn2)c1 | 336 | -1.6% (inactive) | -55% (inactive) | 106 | -177% (inactive) | 126 | -0.358 (inactive) | -2.6e-05 (inactive) | 0.00455 (inactive) | -75.9% (inactive) | -132% (inactive)
CCOC(=O)CSc1nnc(NCC(=O)OC(C)C)c(=O)[nH]1 | 634 | 7.2% (inactive) | 3.7% (inactive) | 100 | -81.4% (inactive) | 144 | -0.573 (inactive) | 3.9e-05 (inactive) | 0.00694 (inactive) | 9.31% (inactive) | 3.05% (inactive)
Cc1cc(C)n(-c2cc(N3CCOCC3)ncn2)n1 | 690 | -9.8% (inactive) | 3% (inactive) | 89.8 | -69.3% (inactive) | 125 | -0.436 (inactive) | -3.4e-06 (inactive) | 0.00484 (inactive) | 2.82% (inactive) | 0.822% (inactive)
OC1C[N+]2(CCCCC2)C1 | 278 | 9.3% (inactive) | -10.6% (inactive) | 104 | 62.9% (active) | 111 | -0.497 (inactive) | -5.4e-05 (inactive) | 0.00461 (inactive) | 11.5% (inactive) | 10.3% (inactive)
CCOC(=O)C1CCN(c2c(N(C)Cc3ccco3)c(=O)c2=O)CC1 | 789 | 0.9% (inactive) | 3.8% (inactive) | 103 | -33.1% (inactive) | 114 | -0.576 (inactive) | -2.6e-05 (inactive) | 0.00601 (inactive) | 5.07% (inactive) | 22.7% (inactive)
O=C(Nc1ccc2c(c1)OCO2)C(c1ccc(Cl)cc1)N1CCN(C(=O)c2ccco2)CC1 (stereo unspecified) | 359 | -2.1% (inactive) | -23.2% (inactive) | 102 | -43.9% (inactive) | 110 | -0.47 (inactive) | -3.7e-05 (inactive) | 0.00661 (inactive) | 20.6% (inactive) | 28.1% (inactive)
CC(C)Cn1c(=O)c(C2=NS(=O)(=O)c3ccccc3N2)c(O)c2ccccc21 | 407 | -0.4% (inactive) | 10.3% (inactive) | 93.8 | -61.6% (inactive) | 125 | -0.353 (inactive) | -0.000128 (inactive) | 0.00697 (inactive) | 15.1% (inactive) | 18% (inactive)
O=C(NCC1CCCO1)c1ccccc1-c1nc(-c2ccc(Cl)cc2)no1 (stereo unspecified) | 821 | -0.7% (inactive) | 1.8% (inactive) | 101 | -141% (inactive) | 122 | -0.483 (inactive) | 3.6e-05 (inactive) | 0.0055 (inactive) | -17.2% (inactive) | -4.71% (inactive)
CCOC(=O)c1nnc(-c2ccccc2)o1 | 620 | 2.2% (inactive) | -2.9% (inactive) | 114 | -14.5% (inactive) | 89.7 | -0.592 (inactive) | -3.3e-05 (inactive) | 0.00603 (inactive) | 17.6% (inactive) | -1.89% (inactive)
O=C(CSc1nnc(COc2ccc(Cl)cc2)o1)N1CCN(c2ccccc2)CC1 | 359 | -0.5% (inactive) | -18.8% (inactive) | 98.2 | -83.8% (inactive) | 110 | -0.501 (inactive) | -3.2e-06 (inactive) | 0.00706 (inactive) | 5.53% (inactive) | -9% (inactive)
CCCn1c(SCC(=O)Nc2ccccc2C(=O)OC)nc2c1c(=O)n(C)c(=O)n2C | 576 | -10.9% (inactive) | 20.6% (inactive) | 95.3 | -152% (inactive) | 84.8 | -0.395 (inactive) | -7.6e-05 (inactive) | 0.00511 (inactive) | 15.9% (inactive) | 13% (inactive)
COc1cccc(-c2cc(C(F)(F)F)n3ncc(C(=O)O)c3n2)c1 | 382 | -2.6% (inactive) | 13.4% (inactive) | 94.7 | -22.3% (inactive) | 73.7 | -0.576 (inactive) | -5.3e-05 (inactive) | 0.00328 (inactive) | 11% (inactive) | 20.4% (inactive)
COc1ccc(-c2ccc(-c3nnn(CC(C)=O)n3)cc2)cc1 | 277 | -6.2% (inactive) | -10.7% (inactive) | 111 | -65% (inactive) | 130 | -0.516 (inactive) | -4.2e-05 (inactive) | 0.00693 (inactive) | -41% (inactive) | -130% (inactive)
C=CCc1cc(OC)ccc1OCC(O)CN1CCN(c2ccc(OC)cc2)CC1 (stereo unspecified) | 402 | 2.5% (inactive) | 1.9% (inactive) | 105 | -16.2% (inactive) | 106 | -0.629 (inactive) | 7.7e-07 (inactive) | 0.00605 (inactive) | 12.2% (inactive) | 22.6% (inactive)
